For five molecules, composite z-score and z-score results are on record in PubChem BioAssay.

Active and inactive are the calls of the source.

Experiment [1] concerns Plasmodium falciparum Sir2 (PF13_0152, Sir2A). Nature of the experiment: pfSir2 binders on small-molecule microarrays, primary screen, biochemical, small-molecule microarray, 635 nm fluorescence (AID 1098).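 Also: score merges spot fluorescence intensity with its signal-to-noise ratio.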 The settings on record: small-molecule microarray binding, fluorescence 635 nm; higher = more signal.
Experiment [2] in a line: small-molecule microarray binders of probe aDKK1, primary screen, biochemical, biotinylated probe, 635/667 nm fluorescence (AID 1099).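 Also: score merges 667nm spot fluorescence with signal to noise across triplicate slides.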 The following applies: higher = more signal.
Experiment [3] is described as follows: small-molecule microarray binders of probe aCHRDL2, primary screen, biochemical, biotinylated probe, 635/667 nm fluorescence (AID 1100). The following applies: higher = more signal.
The nature of experiment [4]: splicing luciferase reporter signal modulators, primary screen, spliceosome inhibition project, cell-based, HEK293, splice +/- reporter (AID 1101).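 Also: HEK293 cells carrying a splicing-competent luciferase reporter gene; test concentration not given here.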 The following applies: luminescence, 24 h, higher = more signal, called active from +8 up or from −8 down. On the technique in general: In a reporter assay the amount or activity of a reporter protein is the signal.
In experiment [5] the target is Fibroblast growth factor 10 (Homo sapiens) (UniProt O15520). Nature of the experiment: FGF10 binders on small-molecule microarrays, primary screen, biochemical, small-molecule microarray, 635 nm fluorescence (AID 1102). The settings on record: FGF10 binding, fluorescence 635 nm, higher = more signal.
Sequence of Fibroblast growth factor 10 (Homo sapiens) (O15520 whole entry, looked up): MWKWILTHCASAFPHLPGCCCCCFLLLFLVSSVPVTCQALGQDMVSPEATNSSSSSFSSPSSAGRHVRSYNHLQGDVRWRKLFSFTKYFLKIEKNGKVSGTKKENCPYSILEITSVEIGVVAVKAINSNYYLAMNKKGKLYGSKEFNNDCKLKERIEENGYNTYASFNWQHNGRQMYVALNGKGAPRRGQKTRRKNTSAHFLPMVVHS
Experiment [6] deals with glycogen synthase kinase-3 (GSK3A per assay name; protocol says GSK3B). Nature of the experiment: GSK3 binders on small-molecule microarrays, primary screen, biochemical, small-molecule microarray, 635 nm fluorescence, GSK3A (AID 1103). Also: the record names both GSK3A and GSK3B. The following applies: small-molecule microarray binding, fluorescence 635 nm; higher = more signal.
Experiment [7] addresses Epidermal growth factor receptor (Homo sapiens) (UniProt P00533). Nature of the experiment: EGFR binders on small-molecule microarrays, primary screen, biochemical, small-molecule microarray, 635 nm fluorescence (AID 1104).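 Also: score merges 667 nm emission intensity with spot signal to noise over triplicate slides.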 The following applies: EGFR binding, higher = more signal.
Experiment [8] has as its target Follistatin-related protein 3 (Homo sapiens) (UniProt O95633). Nature of the experiment: FSTL3 binders on small-molecule microarrays, primary screen, biochemical, small-molecule microarray, 635 nm fluorescence (AID 1105).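 Also: score merges emission near 667 nm and signal to noise per printed spot across three slides.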 The settings on record: FSTL3 binding, higher = more signal.
Experiment [9] has as its target Dickkopf-related protein 1 (Homo sapiens) (UniProt O94907). Description: DKK1 binders on small-molecule microarrays, primary screen, biochemical, small-molecule microarray, 635 nm fluorescence scan (AID 1106).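 Also: score merges emission near 667 nm with signal to noise over three replicate slides.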 The settings on record: DKK1 binding, higher = more signal.
For experiment [10], the system named is Inhibin beta A chain (activin A). Description: INHBA (activin A) binders on microarrays, primary screen, biochemical, small-molecule microarray, 635 nm fluorescence scan (AID 1107).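 Also: mouse activin A protein probed at 4.33 µg/mL on printed slides; score merges bound-protein fluorescence near 667 nm with spot signal-to-noise.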 The settings on record: small-molecule microarray binding, higher = more signal.
The subject of experiment [11] is Human papillomavirus type 1a protein E7 (residues 44-93). Nature of the experiment: HPV1a E7 fragment binders on microarrays, primary screen, biochemical, small-molecule microarray, residues 44-93, 635 nm fluorescence (AID 1108).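 Also: E7 fragment applied at 1 µg/mL in TBST for 1 h at 4 C; score combines spot fluorescence with its signal to noise ratio.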 The settings on record: small-molecule microarray binding, fluorescence 635 nm; higher = more signal.
Experiment [12] in a line: modulators of HCV replicon luciferase signal, primary screen, HCV replication inhibitor project, Huh7 cells, luciferase reporter (AID 1109).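 Also: huh7 hepatoma cells harbouring a luciferase neomycin HCV replicon reporter; luciferase luminescence as measure of HCV replicon replication; test concentration not given here.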 The settings on record: 48 h, higher = more signal. (In general: A replicon is a self-replicating genome or part of one, used to study replication in cells.)
The target in experiment [13] is Left-right determination factor 2 (Homo sapiens) (UniProt O00292). Nature of the experiment: LEFTY2 binders on small-molecule microarrays, primary screen, biochemical, small-molecule microarray, 635 nm fluorescence scan (AID 1110). The settings on record: LEFTY2 binding, higher = more signal.
Sequence of Left-right determination factor 2 (Homo sapiens) (O00292 whole entry, looked up): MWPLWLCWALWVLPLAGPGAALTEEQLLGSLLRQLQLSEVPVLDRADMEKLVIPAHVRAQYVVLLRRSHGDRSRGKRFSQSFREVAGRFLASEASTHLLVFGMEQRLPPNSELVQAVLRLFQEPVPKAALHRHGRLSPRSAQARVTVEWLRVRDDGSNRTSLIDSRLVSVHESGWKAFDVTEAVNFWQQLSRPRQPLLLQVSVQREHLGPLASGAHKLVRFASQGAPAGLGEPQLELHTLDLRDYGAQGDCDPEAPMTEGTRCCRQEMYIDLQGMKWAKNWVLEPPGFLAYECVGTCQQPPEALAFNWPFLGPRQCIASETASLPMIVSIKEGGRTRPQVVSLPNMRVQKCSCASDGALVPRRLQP
Experiment [14] addresses Calmodulin-1 (Homo sapiens) (UniProt P0DP23). Description: CALM1 binders on microarrays, EGTA buffer, profiling panel, biochemical, small-molecule microarray, Cy5-labelled CALM1 (AID 1111).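 Also: labelled calmodulin applied in Tris saline Tween buffer holding calcium plus EGTA and DTT.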 The following applies: Cy5-CALM1 binding fluorescence, higher = more signal.
The target is the same in experiment [15]. Description: calcium-bound CALM1 binders on microarrays, profiling panel, artefact control for SMM control-protein annotation, biochemical, small-molecule microarray, Cy5-labelled CALM1, plus calcium (AID 1112).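 Also: score merges spot fluorescence with signal to noise from triplicate slides.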 The following applies: Cy5-CALM1 binding fluorescence, higher = more signal.
A short description of experiment [16]: small-molecule microarray binders of probe aWnt5a, primary screen, biochemical, biotinylated probe, 635/667 nm fluorescence (AID 1113).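 Also: score merges 667 nm fluorescence intensity with signal-to-noise per printed feature.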 The settings on record: higher = more signal.
A short description of experiment [17]: small-molecule microarray binders of probe aShh, primary screen, biochemical, biotinylated probe, 635/667 nm fluorescence (AID 1114).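 Also: probe is biotin-labelled aShh protein from a stem cell growth factor screen; measures binding of labelled protein to compounds printed on the slide; score merges feature fluorescence at 667 nm with signal-to-noise.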 The settings on record: higher = more signal.
Experiment [18] in a line: small-molecule microarray binders of probe aNog, primary screen, biochemical, biotinylated probe, 635/667 nm fluorescence (AID 1115).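 Also: probe is biotinylated aNog protein used at 0.15 µg/mL for 1 h at 4 C; z-score combines 667 nm fluorescence of each spot with its signal to noise.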 The following applies: higher = more signal.
Experiment [19] deals with Torsin-1A-interacting protein 1 (Homo sapiens) (UniProt Q5JTV8). Nature of the experiment: LAP1 binders from COS7 cell lysate, primary screen, small-molecule microarray, 635/667 nm fluorescence (AID 1116). The following applies: COS7-hLAP1 lysate binding, 635 nm fluorescence, higher = more signal.
Sequence of Torsin-1A-interacting protein 1 (Homo sapiens) (Q5JTV8 whole entry, looked up): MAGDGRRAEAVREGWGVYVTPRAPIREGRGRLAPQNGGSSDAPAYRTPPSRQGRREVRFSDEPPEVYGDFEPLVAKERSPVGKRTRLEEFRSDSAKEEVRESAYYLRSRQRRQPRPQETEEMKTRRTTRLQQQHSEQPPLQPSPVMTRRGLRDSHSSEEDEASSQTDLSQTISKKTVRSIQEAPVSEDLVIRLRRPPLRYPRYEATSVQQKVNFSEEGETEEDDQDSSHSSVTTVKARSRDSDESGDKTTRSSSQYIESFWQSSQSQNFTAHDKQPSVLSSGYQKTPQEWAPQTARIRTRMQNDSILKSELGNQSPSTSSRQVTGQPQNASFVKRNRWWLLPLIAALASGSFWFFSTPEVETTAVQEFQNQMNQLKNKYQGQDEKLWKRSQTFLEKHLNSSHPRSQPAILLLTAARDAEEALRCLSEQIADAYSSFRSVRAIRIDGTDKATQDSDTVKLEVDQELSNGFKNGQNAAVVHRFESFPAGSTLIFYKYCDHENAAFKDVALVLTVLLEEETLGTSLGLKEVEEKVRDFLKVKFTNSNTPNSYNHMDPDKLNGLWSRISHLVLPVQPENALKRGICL
In experiment [20] the target is Alpha-bungarotoxin (Bungarus multicinctus) (UniProt P60615). Nature of the experiment: alpha-bungarotoxin binders on microarray, profiling panel, artefact control for SMM control protein annotation, biochemical, small-molecule microarray, Alexa647 label, 635/667 nm fluorescence (AID 1117). The settings on record: alpha-BTX-A647 binding fluorescence, higher = more signal.
Sequence of Alpha-bungarotoxin (Bungarus multicinctus) (P60615 whole entry, looked up): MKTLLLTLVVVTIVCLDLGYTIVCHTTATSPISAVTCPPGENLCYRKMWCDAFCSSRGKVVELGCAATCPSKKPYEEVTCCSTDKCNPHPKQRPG

Sequence of Dickkopf-related protein 1 (Homo sapiens) (O94907 whole entry, looked up): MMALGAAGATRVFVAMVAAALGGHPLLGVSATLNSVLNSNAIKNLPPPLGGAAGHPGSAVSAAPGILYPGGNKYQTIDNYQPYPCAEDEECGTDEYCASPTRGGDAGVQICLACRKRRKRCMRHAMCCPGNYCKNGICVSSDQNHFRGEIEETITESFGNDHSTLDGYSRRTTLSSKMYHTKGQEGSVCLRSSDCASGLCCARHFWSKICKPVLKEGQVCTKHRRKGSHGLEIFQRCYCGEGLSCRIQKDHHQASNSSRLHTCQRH
Sequence of Epidermal growth factor receptor (Homo sapiens) (P00533 whole entry, looked up): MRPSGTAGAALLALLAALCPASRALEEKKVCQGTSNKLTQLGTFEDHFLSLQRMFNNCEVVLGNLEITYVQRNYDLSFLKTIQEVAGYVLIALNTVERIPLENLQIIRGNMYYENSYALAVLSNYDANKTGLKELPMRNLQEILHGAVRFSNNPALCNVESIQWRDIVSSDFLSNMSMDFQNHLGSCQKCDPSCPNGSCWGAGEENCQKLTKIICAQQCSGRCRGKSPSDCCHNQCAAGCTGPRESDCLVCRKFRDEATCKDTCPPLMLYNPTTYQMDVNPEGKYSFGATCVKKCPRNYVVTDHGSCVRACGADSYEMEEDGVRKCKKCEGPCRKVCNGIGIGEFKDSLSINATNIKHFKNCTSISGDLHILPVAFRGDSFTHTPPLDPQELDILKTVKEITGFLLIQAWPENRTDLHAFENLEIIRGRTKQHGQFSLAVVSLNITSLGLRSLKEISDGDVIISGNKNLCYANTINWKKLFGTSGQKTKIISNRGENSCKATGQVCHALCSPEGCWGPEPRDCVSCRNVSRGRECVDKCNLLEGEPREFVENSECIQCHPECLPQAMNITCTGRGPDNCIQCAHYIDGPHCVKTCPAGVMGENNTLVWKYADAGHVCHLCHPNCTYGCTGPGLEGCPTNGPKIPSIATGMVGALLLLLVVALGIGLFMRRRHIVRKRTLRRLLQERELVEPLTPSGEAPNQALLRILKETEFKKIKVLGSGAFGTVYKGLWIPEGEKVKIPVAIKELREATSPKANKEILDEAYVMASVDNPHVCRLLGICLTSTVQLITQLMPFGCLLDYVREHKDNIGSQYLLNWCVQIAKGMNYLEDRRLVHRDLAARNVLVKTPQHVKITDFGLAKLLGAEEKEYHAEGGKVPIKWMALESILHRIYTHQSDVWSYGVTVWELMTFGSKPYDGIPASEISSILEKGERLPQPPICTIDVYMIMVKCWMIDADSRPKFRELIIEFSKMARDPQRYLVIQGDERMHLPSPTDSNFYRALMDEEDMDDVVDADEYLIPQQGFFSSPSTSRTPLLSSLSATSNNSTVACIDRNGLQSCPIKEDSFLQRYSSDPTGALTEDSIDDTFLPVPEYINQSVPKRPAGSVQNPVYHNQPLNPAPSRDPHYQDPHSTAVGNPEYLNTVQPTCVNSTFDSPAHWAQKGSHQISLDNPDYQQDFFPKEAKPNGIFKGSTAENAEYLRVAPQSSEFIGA
Sequence of Follistatin-related protein 3 (Homo sapiens) (O95633 whole entry, looked up): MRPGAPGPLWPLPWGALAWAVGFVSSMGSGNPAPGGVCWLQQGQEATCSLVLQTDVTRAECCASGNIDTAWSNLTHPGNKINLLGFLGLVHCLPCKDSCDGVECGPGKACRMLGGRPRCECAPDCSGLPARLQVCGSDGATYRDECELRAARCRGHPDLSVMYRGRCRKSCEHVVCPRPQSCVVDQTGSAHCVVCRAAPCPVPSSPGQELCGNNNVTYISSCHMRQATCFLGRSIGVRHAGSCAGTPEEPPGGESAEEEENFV

On to `CCOC(=O)[C@H](Cc1ccccc1)NC(=O)CCC1CC(OC(=O)NCc2cccc3ccccc23)CC2(CCCC(COC(=O)NCC3CCCCC3)O2)O1` (stereo not given in full), for which the composite z-score is 0.889 in experiment [1]; -0.21 in experiment [2]; -0.53 in experiment [3]; 0.781 in experiment [5]; 0.805 in experiment [6]; 0.604 in experiment [7]. Further, the composite z-score came out at 0.872 in experiment [8]; 0.795 in experiment [9]; 0.381 in experiment [10]; 1.33 in experiment [11]; 0.643 in [13]; 0.297 in experiment [14]. Also, the composite z-score is -0.525 in experiment [15]; -0.0445 in experiment [16]; 0.0596 in experiment [17]; -0.142 in experiment [18]; 0.128 in experiment [19]; 0.746 in [20]. Moreover, the z-score was -0.815 (inactive) in [4] and -1.48 in experiment [12].
Regarding `CC(CCC(=O)OC[C@H]1O[C@H](C#Cc2ccccc2)C=C[C@@H]1Oc1ccc(C)cc1)=NOC(C)CN1CCCCc2nc(C)c(C)cc21` (stereo not given in full), the composite z-score was 0.508 in experiment [1]; -0.241 in [2]; 0.159 in experiment [3]; 0.0616 in experiment [5]; -0.555 in experiment [6]; -0.598 in experiment [7]. The composite z-score in [8] is -0.159; in experiment [9], 0.191; in experiment [10] it was 0.69; in experiment [11], 0.686; in experiment [13] it was -0.132; in experiment [14], -0.19. Further, the composite z-score in [15] was 0.571; in experiment [16], -0.197; in experiment [17] it was -0.0626; in [18], -0.257; in experiment [19], -0.0043; in experiment [20] it was 1.53. The z-score in [4] was -0.176 (inactive); in experiment [12], -1.17.
For the molecule `CC(CCN1CCc2nc(-c3ccccc3)c(-c3ccccc3)cc2C1)=NO[C@H](C)c1cn([C@H](CO)Cc2ccccc2)nn1`, the composite z-score in [1] was 0.343; in experiment [2], -0.0154; in experiment [3], 0.407; in experiment [5], -0.356; in experiment [6], -0.135; in [7], -0.0273. The composite z-score was 0.177 in [8]; -0.193 in experiment [9]; 1.09 in experiment [10]; -0.93 in experiment [11]; 0.332 in [13]; 0.0521 in [14]. The composite z-score was 0.509 in experiment [15]; -0.0242 in experiment [16]; -0.16 in [17]; -0.0309 in experiment [18]; 0.34 in experiment [19]; 1.2 in experiment [20]. The figures for the z-score in [4] and in experiment [12] were -0.534 (inactive) and -2.3, respectively.
`CO[C@@H]1COC(=O)[C@H](CCSC)NC(=O)CC=C[C@@H](C)COC(=O)[C@@H]2CCCN2C(=O)CC=C[C@H]1C`: the composite z-score in experiment [1] is 0.275; in experiment [2], -0.337; in experiment [3] it was -0.584; in experiment [5], 0.779; in experiment [6], 0.745; in experiment [7], 0.898. The composite z-score was 0.909 in [8]; 1.01 in experiment [9]; 0.4 in experiment [10]; -0.427 in experiment [11]; 0.857 in experiment [13]; -0.776 in [14]. For the same molecule, the composite z-score in experiment [15] is -1.36; in experiment [16], -0.0276; in experiment [17], 0.0278; in experiment [18], -0.036; in experiment [19], 0.771; in [20], -0.245. The z-score is -0.595 (inactive) in [4] and -0.522 in [12].
Regarding `C[C@H]1CC[C@H]2C(=O)O[C@H](CO)CN2[C@@H]1c1ccc(Br)cc1`, the composite z-score in experiment [1] was -0.233; in experiment [2], -0.198; in experiment [3], -0.372; in experiment [5] it was -0.111; in experiment [6], -0.348; in experiment [7], 0.0844. In addition, the composite z-score in experiment [8] was -0.378; in [9], -0.106; in experiment [10], 0.829; in experiment [11], 0.33; in experiment [13], 0.217; in experiment [14] it was -0.25. In addition, the composite z-score in [15] is -0.445; in [16], -0.213; in experiment [17], -0.276; in experiment [18], -0.234; in experiment [19], -0.138; in [20] it was 0.126. For the same molecule, the z-score is -0.202 (inactive) in [4] and -0.0002 in [12].
